Source: PubChem BioAssay (NCATS)
Several values for one entry are separate records, joined by “and”; a condition that tells them apart may be missing. Equal entries are not always repeated. Inconclusive results are not listed. Activity calls are given as the source filed them. The call rests on the fitted dose curve; in most records, active means well fitted cell-killing curve with a large enough effect; inconclusive means small, poorly fitted or top-dose-only effect, or effect the other way; inactive means no such curve, though single readings can be large or run the other way.

Assay: Viability qHTS for spleen associated tyrosine kinase inhibitor (SYKi) drug resistant MV4-11 cells (AID 1963824); further: nearly all actives have a fitted effect of over 35% in size
Conditions: SYKi-resistant MV4-11 viability, CellTiter-Glo, 72 h; series mostly up to 45 µM; viability, % of control: at the top concentration
From the text: Department of Medicine, Hematology/Oncology
University Hospital Frankfurt, Germany.
Trials have shown promising clinical activity of the selective SYK inhibitor entospletinib in patients with high expressing HOXA9/MEIS1 acute leukemias. As the development of resistance mechanisms is a common problem in the use of targeted drugs, we performed a chemical library screen to identify drug sensitivities in SYK inhibitor resistant AML cells. […] Glucocorticoids are potent immunosuppressants which work in part by inhibiting the transcription of cytokine genes.
Described herein is a viability screen to look for activity in the SYK inhibitor drug resistant cell line against four NCATS compound libraries (MIPE 5.0, NPC, NPACT, and Kinase) totaling 11372 compounds. Active hits were reacquired for confirmation and further secondary assay testing.
SEQUENCE No. (e.g., 1, 2, 3, etc.); […] (e.g., Cells, Incubation, Reagent, etc.); VALUE; DESCRIPTION.
1; Media; 2uL; white, solid-bottom Corning assay plate.
2; Compounds; 23nL; Echo acoustic dispenser.
3; Cell; 5uL; 500 cells per well.
4: Incubation; 72hr; 37 C, 5% CO2, 95% humidity.
5; Reagent; 3uL; CellTiter-Glo reagent (Promega).
6; Incubation; 10min; room temperature.
7; Detection; Luminescence; ViewLux plate reader (PerkinElmer).
NOTES (numbers refer to Sequence numbers above
1. Quantitative high-throughput screening (qHTS) of small molecule compounds was conducted on drug resistant SYKi MV4-11 cell line.
2. Twenty-three nanoliter of small molecule compounds were added to each assay plates using the Echo acoustic dispenser (Beckman Coulter).
3. Cells were seeded into the assay plates at a final density of 500 cells in 5uL of media per well using the Multidrop Combi dispenser.
4. Plates were covered with stainless steel gasketed lids and incubated for 72 hours at standard cell culture conditions.
5. Viability was assessed by adding 3uL of CellTiter-Glo detection reagent (Promega).
6. Plates were covered with gasket lids and incubated for 10 minutes at room temperature.
7. Luminescence was measured on a ViewLux plate reader (PerkinElmer).
Potency means the concentration at half of the fitted maximal effect.

| SMILES | Potency | viability, % of control |
| --- | --- | --- |
| CCOC(=O)N1CCC(N2CCC[C@@H](NC(=O)c3ccccc3C)C2)CC1 | 14.6 µM (active) |  |
| O=C(O)Cn1nnc(-c2cc(N3CCC(Oc4cc(F)ccc4Br)CC3)no2)n1 | 0.103 µM (active) |  |
| N#Cc1ccc(-c2ccc(S(=O)(=O)Nc3cccc(N)n3)cc2)cc1 | 7.31 µM (active) |  |
| C=CCN1C[C@H](C(=O)N(CCCN(C)C)C(=O)NCC)CC2c3cccc4[nH]cc(c34)C[C@H]21 (stereo not given in full) | 16.6 µM (active) |  |
| COc1ccccc1C(=O)Nc1cc2c(cc1N1CCCC1)n(C)c(=O)n2C | 9.34 µM (active) |  |
| CC(=O)NCc1c(I)c(NC(C)=O)c(I)c(C(=O)O)c1I |  | 82.7% (inactive) |
| Cc1ccc(C)c(S(=O)(=O)n2cnc3ccccc32)c1 |  | 88.5% (inactive) |
| COC(=O)c1cc(S(N)(=O)=O)ccc1OC |  | 90.8% (inactive) |
| C=C1C(=O)OC2/C=C(\C)CC/C=C(\C=O)C(OC)C(OC(=O)C(C)CC)C12 (stereo not given) | 2.02 µM (active) |  |
| CN1CCN(C2=Nc3cc(Cl)ccc3Nc3ccccc32)CC1 |  | 3.79% (inactive) |
| COc1cc2c(c(OC)c1OC)-c1ccc(OC)c(=O)cc1[C@@H](NC(C)=O)CC2 | 16.8 nM (active) and 14.8 nM (active) |  |
| C[C@H]1CNC(=O)c2cnn3ccc(nc23)N[C@H](C)c2cc(F)ccc2O1 | 0.934 µM (active) |  |
| CN(C)c1ccc(C2O[C@@H](c3ccccc3)C[C@H](c3ccccc3)O2)cc1 (stereo not given in full) |  | 66.1% (inactive) |
| C=C[C@H]1CN2CC[C@H]1C[C@@H]2[C@@H](O)c1ccnc2ccc(OC)cc12 |  | 84.2% (inactive) |
| CCCC(=O)C1CCN(c2ncnc3c2CN(C(=O)c2ccc(-c4ccccc4)cc2)CC3)CC1 | 20.6 µM (active) |  |
| CCOC(=O)NNc1nncc2ccccc12 |  | 84.5% (inactive) |
| CC(C)(C)n1nc(-c2cccc3ccccc23)c2c(N)ncnc21 | 14.6 µM (active) |  |
| C=CS(=O)(=O)NC1CCN(C(=O)CNc2cc(I)c(Cl)cc2OC)CC1 | 2.06 µM (active) |  |
| CC(C)(C)NC(=O)Nc1cccc(Nc2ncc(F)c(NC(C)(C)CO)n2)c1 | 2.31 µM (active) |  |
| CC1(c2nc3c(C(N)=O)cccc3[nH]2)CCCN1 (stereo not given) |  | 69.8% (inactive) |

| SMILES | Potency | viability, % of control |
| --- | --- | --- |
| CN=C(NC#N)Nc1ccc(C2=NNC(=O)CC2C)cc1 (stereo not given) |  | 62.1% (inactive) |
| COC1=CC(=O)C[C@@H](C)[C@]12Oc1cc(OC)cc(OC)c1C2=O |  | 98.9% (inactive) |
| COc1ccc(Cl)c(Nc2nc3ccccc3nc2NS(=O)(=O)c2cccc(NC(=O)C(C)(C)N)c2)c1 | 8.2 µM (active) |  |
| CC(C)(C)NCC(O)COc1cccc2c1CCC(=O)N2 (stereo not given) |  | 78.5% (inactive) |
| COC(=O)C1=C(C)NC(C)=C(C(=O)OCCN2CCN(C(c3ccccc3)c3ccccc3)CC2)C1c1cccc([N+](=O)[O-])c1 (stereo not given) | 6.68 µM (active) |  |
| CN(C)CCNC(=O)NC[C@H]1CC[C@@H]2[C@H](O1)c1cc(C(F)(F)F)ccc1N[C@H]2c1ccccc1 | 0.132 µM (active) |  |
| CC/C=C\CCO[C@@H]1O[C@H](CO)[C@@H](O)[C@H](O)[C@H]1O |  | 95.3% (inactive) |
| C=C(C)[C@@H](C)[C@H]1O[C@]23C[C@]4(CO2)C(CCC2[C@@]5(C)CC[C@H](O[C@@H]6OC[C@H](O)[C@H](O[C@@H]7O[C@H](CO)[C@@H](O)[C@H](O)[C@H]7O)[C@H]6O[C@@H]6O[C@@H](CO)[C@H](O)[C@H]6O)C(C)(C)C5CC[C@]24C)C3[C@@](C)(O)[C@@H]1OC(C)=O (stereo not given in full) |  | 92.6% [at 9.25 µM] (inactive) |
| Cn1cc[nH]c1=S |  | 82.4% (inactive) |
| O=C1C(Cl)=C(NCCN2CCOCC2)C(=O)c2ncccc21 | 2.09 µM (active) |  |
| COC(=O)CC1(O)C(=O)Nc2ccccc21 (stereo not given) |  | 82.7% (inactive) |
| C/C=C/C=C/C=C/C(=O)O[C@@H]1C=C(CO)C(O)(C(=O)O)[C@@]2(C)CCCC(C)(C)[C@H]12 (stereo not given in full) |  | 56.1% [at 17.3 µM] (inactive) |
| COc1ccnc(CS(=O)c2nc3cc(OC(F)F)ccc3[nH]2)c1OC (stereo not given) |  | 57.8% (inactive) |
| CCCOc1ccc2c(c1)CC[C@@H]1[C@@H]2CC[C@]2(C)C(OC)CC[C@@H]12 (stereo not given in full) |  | 71.4% (inactive) |
| CC(C)CNc1ccnc(NCc2csc(-c3ccccc3)n2)n1 | 1.16 µM (active) |  |
| CCN1CCC[C@H]1CNC(=O)c1cc(S(N)(=O)=O)ccc1OC | inactive |  |
| CCCN1CCN(c2ccc(C(=O)NC3(C(=O)NCC#N)CCCCC3)cc2)CC1 |  | 73.1% (inactive) |
| O=C(Nc1cnn2ccc(N3CCC[C@@H]3c3cc(F)ccc3F)nc12)N1CC[C@H](O)C1 |  | 72% (inactive) |
| Clc1ccc2c(c1)C1=NCCN1c1c(-c3noc(C4CC4)n3)ncn1-2 |  | 78.8% (inactive) |
| O=S(=O)(O)c1cc(I)c(O)c2ncccc12 |  | 79.4% (inactive) |
